From PubChem BioAssay (Tox21)
Where “and” joins values, the source holds several entries; their conditions need not be identical. Equal entries are not always repeated. Inconclusive results are not listed. The source holds several records for some structures; these can differ, active in one and inactive in another. Calls of active or inactive are those of the source. Unless noted, calls follow the shape of the dose curve; as a rule, active = well fitted curve in the direction sought with a large enough effect in the repeat runs; inconclusive = weak or mixed curves; inactive = no such curve, though single readings can be large; an effect the other way counts as inactive or inconclusive.

Key:
[1] = qHTS assay to identify small molecule antagonists of the retinoid-related orphan receptor gamma (ROR-gamma) signaling pathway - cell viability counter screen (AID 1159520); also: nearly all actives have a fitted effect of over 50% in size; also: potency is read from the fitted curve at half-maximal effect; as to activity, negative = cytotoxicity: % is scaled to controls: 0 for no effect and ±100 for the full control effect
In short: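 Tet-on ROR gamma CHO cells (1,000/well) were plated 4 hr, given compounds in DMSO for 2 hr at 37 C, then induced with 1 uM final doxycycline for 16 hr. Viability was read as ATP by CellTiter-Glo luminescence after 30 min.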

[2] = target: Nuclear receptor ROR-gamma (Homo sapiens) (UniProt P51449); experiment: qHTS assay to identify small molecule antagonists of the retinoid-related orphan receptor gamma (ROR-gamma) signaling pathway (AID 1159521; also: nearly all actives have a fitted effect of over 50% in size; also: potency is read from the fitted curve at half-maximal effect;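 as to activity change, negative = inhibition: CHO cells with doxycycline inducible ROR-gamma driving an RORE luciferase reporter; top concentration of the series differs between compounds; % is scaled to controls: 0 for no effect and ±100 for the full control effect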)
In short: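 CHO cells expressing RORγ under a TET-on promoter, luciferase under RORE control. Dox 1 uM final, 16 h; compounds added 2 h prior. Luminescence decrease measured.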

[3] = qHTS assay to identify small molecule agonists of the AP-1 signaling pathway - cell viability counter screen (AID 1159525; calls by dose curve; also: nearly all actives have a fitted effect of over 55% in size; also: potency is read from the fitted curve at half-maximal effect)
In short: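 ME-180 AP-1-bla, 2500 cells/well, Opti-MEM + 0.5% dialyzed FBS; overnight 37 °C; cpd 15-pt titration, 5 h 37 °C; CellTiter-Glo 30 min RT; luminescence read; normalised to TOAB and DMSO controls.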

[4] = qHTS assay to identify small molecule agonists of the AP-1 signaling pathway (AID 1159526; calls by dose curve; also: % is scaled to controls: 0 for no effect and ±100 for the full control effect)
[5] = target: Retinoic acid receptor RXR-alpha (Homo sapiens) (UniProt P19793); experiment: qHTS assay to identify small molecule agonists of the RXR signaling pathway (AID 1159527; calls by dose curve; also: % is scaled to controls: 0 for no effect and ±100 for the full control effect; nearly all actives have a fitted effect of over 35% in size)
Chain of Retinoic acid receptor RXR-alpha (Homo sapiens) (P19793 whole entry, looked up): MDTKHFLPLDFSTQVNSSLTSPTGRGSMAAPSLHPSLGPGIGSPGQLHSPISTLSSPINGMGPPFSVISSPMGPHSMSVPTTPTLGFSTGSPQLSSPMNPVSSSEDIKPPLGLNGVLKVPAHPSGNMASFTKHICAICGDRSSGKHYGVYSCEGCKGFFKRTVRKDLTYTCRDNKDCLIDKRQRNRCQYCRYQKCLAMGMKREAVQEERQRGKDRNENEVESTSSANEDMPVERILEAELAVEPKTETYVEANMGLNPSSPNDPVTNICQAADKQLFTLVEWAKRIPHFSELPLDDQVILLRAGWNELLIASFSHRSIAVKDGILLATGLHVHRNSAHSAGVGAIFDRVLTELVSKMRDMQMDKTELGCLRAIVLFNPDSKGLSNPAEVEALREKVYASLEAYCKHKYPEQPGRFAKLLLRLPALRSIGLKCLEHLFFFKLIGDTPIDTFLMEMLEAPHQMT
In short: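 Beta-lactamase reporter assay, agonist format. Engineered HEK 293T line, charcoal-stripped FBS at 2%, overnight (16 hr) exposure, fluorescence at 460 and 530 nm after 405 nm excitation.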

[6] = qHTS assay to identify small molecule agonists of the RXR signaling pathway - cell viability counter screen (AID 1159529); also: nearly all actives have a fitted effect of over 50% in size; also: potency is read from the fitted curve at half-maximal effect;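 as to activity change, negative = cytotoxicity: HEK 293T cells carrying an RXR-alpha UAS beta-lactamase reporter; series mostly up to about 77 µM; % is scaled to controls: 0 for no effect and ±100 for the full control effect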
In short: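 Same-well viability check after the LiveBLAzer FRET read: CellTiter-Glo added, luminescence measured after 30 min at room temperature. Reporter HEK 293T cells had been treated with compounds for 16 hr following a 5 hr preincubation.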

[7] = qHTS assay to identify small molecule agonists of the vitamin D receptor (VDR) signaling pathway - cell viability counter screen (AID 743224); also: potency is read from the fitted curve at half-maximal effect; nearly all actives have a fitted effect of over 50% in size
In short: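 VDR-bla cells, 4 h after plating, exposed to compounds for 16 h at 37C; viability then read in the same wells as CellTiter-Glo luminescence after 30 min at room temperature, following the bla FRET read.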

[8] = qHTS assay to identify small molecule antagonists of the vitamin D receptor (VDR) signaling pathway - cell viability counter screen (AID 743225)
In short: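 Luminescent cell viability (CellTiter-Glo) in VDR-bla HEK 293T cells after 16 h compound exposure at 37C in the presence of 3 nM final 1-alpha,25-dihydroxy vitamin D3.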

CCc1c(C(=O)O)c(=O)cnn1-c1ccc(Cl)cc1
inactive: Potency [1] | Potency [2] | Potency [3] | Potency [4] | Potency [5] | Potency [6]

C[C@H]1O[C@@H](O[C@H]2[C@@H](O)C[C@H](O[C@H]3[C@@H](O)C[C@H](O[C@H]4CC[C@@]5(C)[C@H](CC[C@@H]6[C@@H]5C[C@@H](O)[C@]5(C)[C@@H](C7=CC(=O)OC7)CC[C@]65O)C4)O[C@@H]3C)O[C@@H]2C)C[C@H](O)[C@@H]1O
30.7 µM (active) and inactive: Potency [1]
inactive: Potency [4]
active: Potency [2] 4.33 µM and 8.54 µM

OCCCS
inactive: Potency [1] | Potency [2] | Potency [3] | Potency [4] | Potency [6]

CC(=O)O[C@@H]1C[C@@H]2CC[C@@]1(C)C2(C)C
inactive: Potency [1] | Potency [2] | Potency [3] | Potency [4] | Potency [6]

C=CC(=C)CC/C=C(\C)CCC=C(C)C
inactive: activity, negative = cytotoxicity [1] 3.07% [at 19 µM] | activity change, negative = inhibition [2] 0.326% [at 19 µM] | viability change, negative = cytotoxic [3] 2.62% [at 15.8 µM] | activation [4] -1.16% [at 15.8 µM] | activation [5] -18.2% [at 15.8 µM] | activity change, negative = cytotoxicity [6] -8.98% [at 15.8 µM]

Clc1cccnc1
inactive: Potency [1] | Potency [2] | Potency [3] | Potency [4] | Potency [5] | Potency [6]

CC1=C(/C=C/C(C)=C/C=C/C(C)=C/C(=O)Nc2ccc(O)cc2)C(C)(C)CCC1
active: Potency [7] 14.2 µM and 10.6 µM | Potency [8] 14.2 µM and 10.7 µM | Potency [1] 31.4 µM and 13.3 µM | Potency [2] 19.8 µM and 8.41 µM | Potency [3] 44.8 µM | Potency [6] 35.6 µM and 12 µM

OCCCCl
inactive: Potency [1] | Potency [2] | Potency [3] | Potency [4] | Potency [6]

CCCCN(C)C
inactive: Potency [1] | Potency [2] | Potency [3] | Potency [4] | Potency [6]

C/C=C/c1ccc(OC)c(OC)c1
inactive: Potency [1] | Potency [2] | Potency [3] | Potency [4] | Potency [6]

COc1cccc(OC)c1O
inactive: Potency [1] | Potency [2] | Potency [3] | Potency [4] | Potency [6]

CCCC(C)CCC(C)=O (configuration not stated)
inactive: Potency [1] | Potency [2] | Potency [3] | Potency [4] | Potency [6]

CCc1cccc(CC)c1NC(=O)C(=O)O
inactive: Potency [1] | Potency [2] | Potency [3] | Potency [4] | Potency [6]
